Entries with a potency or affinity are not part of this list. Activity calls are given as the source filed them. No rule for the calls is given here.
Experiment: HeLa cell viability loss – 24 h, dry powder, cytotoxicity control, dose response (AID 651774)
Conditions: CellTiter-Glo ATP luminescence; series mostly up to 35 µM

| Structure (SMILES) | outcome |
| --- | --- |
| O=C(Cc1ccccc1-c1ccccc1)NC1CCCC1 | inactive |
| CN(Cc1ccc(N2CCCC2)cc1)c1nnnn1C | inactive |
| CCNC(=O)Cc1ccc(-c2ccccc2)cc1 | inactive |
| O=C(Cc1ccc(-c2ccncc2)cc1)NC1CCCC1 | inactive |
| O=C(Cc1ccc(-c2ccccc2)cc1)NC1CCOCC1 | inactive |

Reference: PubChem BioAssay AID651774 (Broad Institute, 2012)
